Rows were chosen to be rich in hits. Some 4.6% of all compounds tested hit in one or more screens of this group.
HTT promoter inh = HTT promoter inhibition | 48,000 compounds, 0.93% hits | Potency, µM (series often up to 57.5 µM), actives largely listed as inhibitors | HEK293 HTT promoter firefly luciferase reporter, 24 h; also: nearly all actives have a fitted effect of over 50% in size
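Luminescence was read after Dual-Glo reagent and a 10 min room-temperature incubation. Values were normalized to vehicle (0% activity) and zero RLU (-100% activity). Reporter HEK293 cells had been exposed to compounds (up to 57.5 uM final) for 24 h.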
GPR32 ag = agonists of human resolvin D1 receptor DRV1 (GPR32); CHO-K1 GPR32 beta-arrestin PathHunter luminescence, 90 min; zero percent set by DMSO-only wells; 48,000 compounds, 2.5% hits; O75388; activation, % at 76.9 µM;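 active = activation of at least 60% and not above a set upper limit, about 1 call in 100 departs from these limits; inconclusive = activation of 40% to 60%, or above that upper limit; inactive = activation under 40%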
Target sequence (O75388 whole entry, looked up): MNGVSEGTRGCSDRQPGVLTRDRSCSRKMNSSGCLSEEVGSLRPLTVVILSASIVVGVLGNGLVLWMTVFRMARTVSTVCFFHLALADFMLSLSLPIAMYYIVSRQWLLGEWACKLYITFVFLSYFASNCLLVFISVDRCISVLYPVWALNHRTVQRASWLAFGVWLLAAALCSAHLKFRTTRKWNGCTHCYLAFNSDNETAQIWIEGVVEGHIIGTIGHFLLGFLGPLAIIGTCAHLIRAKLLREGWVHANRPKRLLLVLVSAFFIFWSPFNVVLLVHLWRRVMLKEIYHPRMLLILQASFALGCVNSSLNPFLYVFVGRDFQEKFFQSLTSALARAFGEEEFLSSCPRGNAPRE
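Luminescent readout of beta-Gal complementation quantifies ligand-induced beta-arrestin association with GPR32 in CHO-K1 cells; 90 min compound incubation at 37 °C, detection 1 h at room temperature.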
NTMT1 inh = inhibitors of human N-terminal methyltransferase NTMT1; Q9BV86; NTMT1 MTase-Glo SAH luminescence, purified enzyme; Potency, µM (highest dose often 114 µM), usual class: inhibitors; 59,000 compounds, 2.5% hits; also: nearly all actives have a fitted effect of over 65% in size
Target sequence (Q9BV86 whole entry, looked up): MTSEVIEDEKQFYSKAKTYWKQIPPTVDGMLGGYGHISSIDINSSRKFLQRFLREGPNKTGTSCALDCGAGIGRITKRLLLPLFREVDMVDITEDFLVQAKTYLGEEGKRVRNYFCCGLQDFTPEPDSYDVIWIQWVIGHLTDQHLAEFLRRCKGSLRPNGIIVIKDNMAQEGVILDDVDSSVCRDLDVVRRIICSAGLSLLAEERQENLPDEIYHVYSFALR
HTT-AS act = activators of huntingtin-antisense promoter activity | HEK293 HTT-AS promoter firefly luciferase reporter, 24 h; response scale: percent change from vehicle, -100% = no light | Potency, µM (doses to about 57.5 µM), actives largely listed as activators | 48,000 compounds, 0.24% hits; also: nearly all actives have a fitted effect of over 55% in size
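Firefly luciferase readout (Dual-Glo, 10 min RT) after 24 h, 37 °C compound exposure (final up to 57.5 uM) of HEK293 reporter cells cultured 24 h beforehand; PTC124 at 50 uM final as control inhibitor; activity scaled vehicle 0%, zero RLU -100%.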
A number is an active result; i = inactive; ? = inconclusive; nt = no result given; ! = a repeat was not active; [ ] = dose if it differs, or a comment. Unless noted, calls follow the shape of the dose curve; as a rule, active = well fitted curve in the direction sought with a large enough effect; inconclusive = small, poorly fitted or top-dose-only effect, or another doubt; inactive = no such curve, though single readings can be large; an effect the other way counts as inactive or inconclusive.

SMILES	HTT promoter inh	GPR32 ag	NTMT1 inh	HTT-AS act
Cc1nn(C)c2c1c(-c1ccccc1)cc(=O)n2CC(=O)NC(C)(C)C	i	91	i	i
O=C(Cc1ccc(Cl)cc1)Nc1ccc2nn(-c3ccccc3)nc2c1	i	85	i	i
CC/C=C/C(O)C(O)C1=C(C)C(=O)C2(O1)C(=O)NC(OC)(C(=O)c1ccccc1)C2O (stereo not given)	nt	nt	i	nt
Cc1ccc2oc(-c3ccc(C)c(NC(=O)C(C)(C)Oc4ccc(Cl)cc4)c3)nc2c1	i	i	i	10µM
CN(C/C=C/c1ccccc1)Cc1cccc2ccccc12	i	117	?	i
COc1ccc(N2CCN(C(=O)c3oc4ccccc4c3NC(=O)c3ccccc3OC)CC2)cc1	?	i	i	i
CCN(CCCNC(=O)c1cc2c(=O)[nH]c3ccccc3c2s1)c1ccccc1	i	i	i	i
CCN(CCCNC(=O)c1cc2cc3ccc(OC)cc3nc2s1)c1ccccc1	i	96	89µM	i
O=C(COc1ccc(Br)cc1Cl)Nc1ncn[nH]1	i	i	i	8.9µM
COc1cccc(CNS(=O)(=O)c2ccc3c(c2)C(C(C)C)C(=O)N3)c1 (stereo not given)	?	76	i	i
O=C(NCCc1csc(-c2cccnc2)n1)c1ccc(F)c(F)c1	i	?	i	i
Cc1ccccc1NC(=O)c1c(NC(=O)C(F)(F)F)sc2c1CCCCC2	2µM	i	i	i
Cc1cc(NS(=O)(=O)c2ccc(NC(=O)COc3cc(C)c(Br)cc3C(C)C)cc2)no1	i	107	i	i
CCn1c(=O)c2cc(C(=O)NCCCN(C)Cc3ccccc3)sc2c2ccccc21	i	i	?	i
C=CC(=O)Nc1cccc(Nc2nc(NC3CCC(N(C)C)CC3)nc3c2ncn3C(C)C)c1 (stereo not given)	i	nt	i	i
CC(=O)NC(C)c1cnc(-c2cnc(Oc3ccc(OC(C)C)cc3)s2)s1 (stereo not given)	nt	nt	i	nt
N#Cc1cccc(-c2ccc(CNc3nc(-c4ccccc4C(F)(F)F)nc4ccccc34)cc2)c1	nt	nt	i	nt
O=c1cc(-c2ccc(O)cc2)oc2cc(O)cc(O)c12	i	i	?	i
CCC1Oc2ccc(C)cc2N(CC(=O)NCc2ccc(OC)cc2)C1=O (stereo not given)	i	64	i	i
O=C(NCCc1csc(-c2cccnc2)n1)c1cccc(C(F)(F)F)c1	?	68	i	i
Cc1nc(SCC(=O)Nc2ccc(Br)cc2)[nH]c(=O)c1Cc1ccccc1	?	?	i	i
O=C(Nc1ccccc1)C1CCN(c2nc(-c3ccc(Br)cc3)cs2)CC1	nt	nt	i	nt
Cc1ccc(-n2nc(C(=O)N3CCN(c4ccccc4)CC3)c(=O)n(C)c2=O)cc1	i	i	i	i
O=C(COc1ccc(Cl)cc1)Nc1sc2c(c1C(=O)Nc1cccc(Cl)c1)CCCC2	i	i	25µM	i
CCN(CC)CCCCn1c(-c2ccccc2)nc2c(NCc3ccccc3)nc(C)nc21	nt	nt	89µM	nt
SMILES	HTT promoter inh	GPR32 ag	NTMT1 inh	HTT-AS act
Nc1ccc(-c2ccc3ccccc3n2)cc1	nt	i	nt	nt
CN1C[C@H]2c3ccccc3Oc3ccc(Cl)cc3[C@@H]2C1	i	92	i	i
Cc1ccc(NC(=O)c2cnn3c(-c4ccccc4)cc(C)nc23)cc1	nt	nt	i	nt
CNCC(=O)Nc1ccc(Cl)cc1C(=O)c1ccc[nH]1	nt	nt	i	nt
CCCCc1ccc(-n2nc3cc(C)c(NC(=O)Cc4ccccc4)cc3n2)cc1	i	i	79µM	i
Cc1cc(NS(=O)(=O)c2cc3c(cc2F)NC(=O)CC3)ccc1Cl	nt	nt	i	nt
COc1cc(-c2cn(C)c(=O)c3cnccc23)cc(OC)c1CN(C)C	nt	nt	i	nt
Cc1nc2cccnc2n1C1CCN(C(=O)Nc2ccccc2)CC1	i	i	i	i
Cc1ccc(NC(=O)NCc2ccc3c(c2)CN(C2CCC(=O)NC2=O)C3=O)cc1Cl (stereo not given)	nt	nt	i	nt
CC1(C)CC[C@]2(C(=O)O[C@@H]3O[C@H](CO)[C@@H](O)[C@H](O)[C@H]3O)CC[C@]3(C)C(=CCC4[C@@]5(C)CC[C@H](O[C@@H]6O[C@H](C(=O)O)[C@H](O)[C@H](O)[C@H]6O)C(C)(C)C5CC[C@]43C)[C@@H]2C1 (stereo not given in full)	nt	nt	i[12.6 µM]	nt
CCc1ccc(CNC(=O)c2cc3ccccn3n2)cc1	i	i	i	?
Cc1ccc(OCCn2c(CCNC(=O)c3ccccc3F)nc3ccccc32)cc1	nt	nt	i	nt
Cc1ccc(-c2nc3nc(C)cc(Nc4ccccc4O)n3n2)cc1	i	72	i	i
CNC(=O)COc1ccc(NC(=O)c2ccc(-c3nn(C)c(=O)c4ccccc34)cc2)cc1	i	i	i	i
Oc1ccc(Nc2nc(-c3ccncc3)nc3ccccc23)cc1F	nt	nt	i	nt
Cc1ccccc1OCC(=O)Nc1ccccc1C(=O)OCc1cc(=O)n2c(C)csc2n1	2.2µM	i	i	i
Cc1ccc(NC(=O)c2c(NC(=O)C(F)(F)F)sc3c2CCCCC3)cc1	1.4µM	62	i	i
Cc1cc(O)c2c(O)c3c(O)cccc3cc2c1	i	108	i	i
COC(=O)Nc1nc2ccc(C(=O)c3ccccc3)cc2[nH]1	i	i	30µM!	i
Cc1ccc(=O)n(CC(=O)NCCc2ccccc2)n1	nt	nt	i	nt
COc1ccc(-c2noc(N3CCN(c4ccc(C)cc4)C(C)C3)n2)cc1OC (stereo not given)	?	61	i	i
COc1ccc(C(=O)N2CCN(C(=O)/C=C/c3ccc(Br)cc3)CC2)cc1	nt	nt	i	nt
CCOC(=O)c1nnc(N[S+](=O)([O-])c2ccc(NC(=O)Cc3ccc(Cl)c(Cl)c3)cc2)s1	nt	nt	79µM	nt
CCOc1ccc(CCNC(=O)c2cc3sccc3[nH]2)cc1OCC	nt	nt	i	nt
CC(=O)O[C@]1(C(C)=O)CC[C@H]2[C@@H]3CCC4=CC(=O)CCC4=C3[C@@H](c3ccc(N(C)C)cc3)C[C@@]21C	nt	nt	i	nt
SMILES	HTT promoter inh	GPR32 ag	NTMT1 inh	HTT-AS act
Cc1cccc(CCNC(=O)c2cc3ccccn3n2)c1	nt	101	nt	nt
O=c1c(-c2ccc(O)cc2)coc2cc(OC3O[C@H](CO)[C@H](O)[C@H](O)[C@H]3O)cc(O)c12 (stereo not given in full)	i	nt	24µM	i
CCC[C@@H](NC(=O)[C@@H]1[C@H]2CCC[C@@H]2CN1C(=O)[C@@H](NC(=O)[C@@H](NC(=O)c1cnccn1)C1CCCCC1)C(C)(C)C)C(=O)C(=O)NC1CC1	?	nt	i	i
CS(=O)(=O)Nc1ccc2oc3c(OC(F)F)ccc(C(=O)Nc4c(Cl)cncc4Cl)c3c2c1	nt	nt	i	nt
COCCn1ccc2c(OCC(=O)Nc3cccc(C(F)(F)F)c3)cccc2c1=O	?	?	i	i
COc1cccc(CNC(=O)Cn2nc(-c3ccc(C)cc3)ccc2=O)c1	i	i	i	i

Screening results: PubChem, National Center for Advancing Translational Sciences (NCATS)
